Measured values reported in the supplement of paper PMC6555819.

Tests used:
Assay in all cases: PBM binding z-score (relative to random genomic background probes); higher = stronger binding; sequences stand for … in GC…GCGATTGACAGCGTAGAATGAAGG
[1] = system: RARb homodimer (NR concentration 270 nM)
Outline: (§1)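 Ligand-free nuclear receptor dimers were applied to custom Agilent 4×180K protein-binding microarrays whose double-stranded probes carried direct-repeat seeds, single-nucleotide variants, half-site ablations and random human genomic background sequences in 34-nt variable regions. Incubation lasted 1 h. Binding z-scores were computed against the random background probes from regression-normalized fluorescence.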

[2] = system: RARg:RXRa (NR concentration 270 nM, RXRa partner concentration 90 nM)
Outline: as §1

[3] = system: RARg homodimer (NR concentration 270 nM)
Outline: as §1

[4] = system: RXRa DBDmut IVT, anti-RXR (DBD mutation: RXRa K156A/R161A, NR concentration 90 nM)
Outline: as §1

[5] = system: RXRa homodimer (NR concentration 180 nM)
Outline: as §1

[6] = system: THRa:RXRa (NR concentration 90 nM, RXRa partner concentration 90 nM)
Outline: as §1

[7] = system: THRa homodimer (NR concentration 90 nM)
Outline: as §1

[8] = system: VDR homodimer (NR concentration 270 nM)
Outline: as §1

Sequence	PBM binding z-score [1]	PBM binding z-score [2]	PBM binding z-score [3]	PBM binding z-score [4]	PBM binding z-score [5]	PBM binding z-score [6]	PBM binding z-score [7]	PBM binding z-score [8]
TCTTCTAGATCAGCAGGTTAAGAAAGCTGGCCAA	-0.301	0.12	0.0708	0.571	0.331	0.17	-0.696	-0.431
ACAAACAGGTGAGTGAAGGTAACTCAGCTGGACG	0.000775	0.131	0.536	-0.35	0.457	1.5	-0.581	-0.41
TCATATAGCTAAACAGGTGAAAGTCCGTAAGTTA	0.282	0.0319	-0.0908	0.797	0.266	0.318	-0.358	0.105
CCTACTGAGCCAAAAAGGTCATTGATGCCGATAA	4.22	4.3	4.1	1.49	5.03	2.86	1.05	2.73
TCTATTAGTTGACTAGGGCAACCGAAACAGCGGA	0.778	0.736	0.586	1.31	0.703	0.514	0.147	0.286
TCATATAGGTAATACAGGTGAAAGGCGGCATCTA	0.722	0.622	0.526	1.84	1.32	0.852	0.543	0.774
AGAACGAGGGCACGGTGAGTTGATAGCAGAGTAG	1.6	2.2	2.31	1.82	1.53	2.18	0.165	2.1
ATACCAAGGTGATCGTGAAGTCGTTGATACTAAC	0.398	0.416	0.171	0.398	0.357	1.01	0.796	0.18
ATCGCTAGGTAACAAGTTCAGTGAAAGAGAGGAC	1.42	1.07	0.968	0.533	0.504	1.08	0.174	2.02
ATCTCTAGGTAACCAAGTTCAGTCAATGCCGAAC	2	1.22	1.21	1.27	0.744	1.86	1.06	3.43
CCTACTGGGCCAAAAAGGTCATTGTTGCCGATAA	4.29	4.28	3.91	0.617	4.21	2.92	0.342	2.3
CCAGACAGCTGAAAGGTAACTCAGTCTGGTACGC	-0.175	-0.0986	-0.184	0.0606	0.212	0.0566	-0.51	-0.0523
CGTCCTAGGTCAAAGGTCAGTGAAGAGATGACGG	4.99	7.97	7.18	2.25	9.16	4.54	1.39	1.24
AGAATGAGGTTATAAAGATCAGGGAATTGCGGTC	0.868	1.15	0.986	1.35	1.92	2.14	0.473	1.01
ACTAGCAGGCCAAGGGTCACTTAAGATTAGTCCG	3.52	4.12	4.04	0.5	3.87	2.96	0.297	0.981
TGAATGAGGTTAAAGATCAGGGCACGTGGCGTCG	1.91	2.84	1.59	0.869	3.95	3.35	1.32	1.03
TCTGCTAGGTCAGTTGGTCAGTTAACGAGCTGCC	2.57	2.69	3.81	0.618	0.575	1.34	0.247	-0.347
TCTAGTCGGTCACGGAGGTCACACACGACGGGTA	5.2	5.84	6.47	1.15	5.17	3.94	2.48	3.72
CCTACCGGGCCATCAGGTCATTGATATCAACGTT	2.68	2.12	2.18	-0.283	1.28	3.19	3.37	1.78

Sequence	PBM binding z-score [1]	PBM binding z-score [2]	PBM binding z-score [3]	PBM binding z-score [4]	PBM binding z-score [5]	PBM binding z-score [6]	PBM binding z-score [7]	PBM binding z-score [8]
TAGCCTCGGTCAGATCGGGCCAGTATACGCTATA	0.82	0.738	1.98	-1.02	-0.0826	2.41	-1.11	-1.63
ATCGAAAGGTCGAAGGTTAGTATACCCACCCGAA	2.72	4.38	3.94	1.41	5.38	2.19	0.185	0.865
ATCGAAAGGTCGAGGTGATTATAGAGAAAGGGAA	2.72	4.24	4.23	0.927	4.29	2.54	0.338	0.821
GCTATTAGTTGACAGGGCAACCGAATGATTCTCG	0.837	0.251	0.693	0.605	0.324	-0.129	-0.0185	-0.0905
TTACCCAGGTGAGCTGAGGTCGTTGATCCAACTC	1.17	0.816	0.509	-0.172	1.19	4.32	1.8	2.27
AGAACGAGGGCAATGAGTAGATAGCACGGGTGGC	0.9	1.33	1.4	1.67	1.14	0.671	-0.3	0.678
AGCACGAGGGCAATGAGTTGATAGCACGGGTGGC	0.927	1.16	1.72	2.14	0.851	0.817	-0.487	3.16
CCTGACAGGTGAAAGGTAACTCAGTCTGGTACGC	0.705	1.41	0.684	-0.145	1.95	0.905	-0.332	-0.107
TCTAGTAGATCAGCAGGTTAAGAAAGCTGGCCAA	-0.0798	-0.00824	-0.453	0.645	0.438	0.0763	-1.15	-0.213
TCGAGTAGGTTAGTCGTGGCATTCAGCCAACATA	-0.359	-0.49	-0.451	-0.0351	-0.388	-0.461	-1.11	-0.659
TCTTGTAGATTAACAGGAGGTTAAGAAAGATCGA	0.36	0.787	0.386	0.566	1.05	1.03	-0.287	0.0136
AGAATGAGGTTATACGTAGATCAGGGGAGAAAGT	0.956	1.78	1.26	2.05	2.14	2.25	0.738	1.45
ATCGACAGGTCGAGGTGAGTATAGAGAAAGGGAA	0.915	1.68	1.89	-0.333	1.22	1.59	0.108	0.0129
AGCATGAGGTTATACGTAGATCAGGGAAGAAAGT	0.998	1.64	1.3	1.63	1.8	2.11	0.665	0.812
TCATATAGGCAAACAGGTGAAAGTCCGTAAGTTA	0.521	0.00145	0.112	1.26	0.527	0.197	0.185	0.251
CAAACTAGGTCACGAAAGATCAAAGTCGAATGAC	3.2	4.8	5.53	1.99	4.09	3.49	1.43	0.583
CCTTACCGGTCACTCCAGGTTATAGCATCGGAGT	2.64	2.41	3.52	0.359	0.865	3.88	1.32	0.951
TAGCCTAGGTCATCCGGGCCAGTATAGTGTCGGC	3.17	4.1	4.53	1.24	2.96	3.16	1.16	1.42
TATACAGGGTCATAGGCCAGAGTACGAATGTCGA	3.08	5.43	4.72	2.94	6.27	3.5	0.758	3.52

Sequence	PBM binding z-score [1]	PBM binding z-score [2]	PBM binding z-score [3]	PBM binding z-score [4]	PBM binding z-score [5]	PBM binding z-score [6]	PBM binding z-score [7]	PBM binding z-score [8]
ACTATTAGTTGACTTAGGGCAAGCGATACGACGC	0.617	0.671	0.684	0.657	0.682	0.91	-0.0225	0.0582
CTCGAAAGGTCGGTTGCGGTGAGTATACGGATAA	1.91	2.44	2.59	1.06	2.06	3.27	-0.0628	0.294
CCTATTAGTTAACCATAAGGGCAACCGAAGCTCG	1.66	0.813	1.14	0.665	0.518	1.9	1.31	0.663
TCTTGTAGCTCAAAGGTTAAGAAAGCCGAAGCCT	1.26	1.16	0.435	0.364	1.82	1.05	-0.771	-0.151
AGAACGAGTGCAATGAGTTGATAGCACGGGTGGC	-0.553	0.1	-0.109	2.82	0.283	-0.264	-1.03	4.06
CCTTACGGGTCAAGGTTATAGCGCGGGTGGTACG	3.48	4.83	4.46	1.19	5.01	2.96	0.728	1.52
CAAACTAGGTGACAGAGGTCAAAGTCCGTGCGTA	4.61	5.54	4.74	2.18	6.14	4.15	1.75	4.09
AGTCAAAGTTCACCAGGTAACGTAAGATTCAGCT	4.3	6.02	6.53	4.1	5.25	2.88	0.769	4.32
AGAATGAGGTTACCAAAGATCAGGAAAACGCTTG	0.544	2.13	1.58	1.15	2.56	2.88	0.443	0.0267
GCTGCTAGGCCAACTGATGGTCAGCTAAAGCTCG	0.279	0.0424	0.383	-0.307	-0.651	-0.291	-1.08	-1.03
TAGCCTAGGTCATTCCGGGGCCAGTATAGAAAGC	3.12	5.28	4.24	1.28	2.66	3.63	0.929	1.46
ACTAGCAGGCCAAGTTTGGGTCACTTAAACAAAG	2.22	2.2	1.45	0.0842	0.809	2.58	1.22	0.22
TCTTGTAGATCAAGCAGGTTAAGAACGCCTGAGT	0.231	0.0271	-0.224	0.465	0.465	0.437	-0.161	0.189
CCTATTAGATGACCATAAGGGCAACCGAAGCTCG	1.98	1.02	1.2	0.541	0.88	1.69	1.19	0.819
TAGCCTAGGTCATGCAGGCCAGTATAGTGTCGGC	2.76	4	4.12	0.936	2.96	3	0.919	0.989
ATATGTAGGTTAAGGGTCACTCAGGTTGGTTCGC	4.35	4.99	4	1.82	6.33	3.59	2.01	3.47
CGCGAAAGGTCGTGCTCAGGTGAGTATACCAAAC	3.1	5.55	4.27	2.19	5.98	4.17	1.26	1.18
ATACCAAGGTGAGCGTGAGGTCGTTGATACTAAC	2	2.92	1.6	0.221	2.01	3.8	2.51	2.3
